The values that follow come from PubChem BioAssay (NCATS).

Assay [1] addresses Cytochrome P450 3A4 (Homo sapiens) (UniProt P08684). As to the kind of experiment: qHTS Assay for Inhibitors and Substrates of Cytochrome P450 3A4 (AID 884). Further: potency means the concentration at half of the fitted maximal effect; nearly all actives have a fitted effect of over 50% in size. In short, it runs like this: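 20 nM human CYP3A4 with 25 uM Luciferin-PPXE (at KM) in 200 mM KPO4, preincubated 10 min with compound; NADPH regeneration started a 60 min RT reaction. Luciferin detected by luminescence, normalized to 57 uM ketoconazole as full inhibition.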
Background: qHTS replaces the single test concentration by a dilution series.

For assay [2] the target is unchanged. As to the kind of experiment: qHTS Assay for Activators of Cytochrome P450 3A4 (AID 885). Further: nearly all actives have a fitted effect of over 65% in size. The procedure, abridged:
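Steps: enzyme/substrate mix dispensed; compound added, 10 min RT; NADPH regeneration solution added, 60 min RT; luciferin detection buffer stops reaction; 20 min later luminescence measured.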

Assay [3] in a line: Confirmation and Secondary Assay for Modulators of Hemoglobin Beta Chain Splicing at IVS2 654 locus (AID 910).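 Further: HeLa cells stably carrying EGFP split by mutant beta-globin IVS2-654 intron; per-well total GFP intensity by laser scanning cytometry after 2-day treatment; % of control where 0% means no effect.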 The procedure, abridged: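 Readout: per-well total peak green fluorescence (488 nm ex, 500–520 nm em) from objects 5–250 µm, reflecting correct splicing of an EGFP-654 reporter. Compounds were applied for 2 days at 37 °C to overnight-plated HeLa EGFP-654 cells; controls were DMSO and 500 nM IVS2-654 PNA.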

Assay [4] in a line: Confirmation and Secondary Assay for Modulators of Hemoglobin Beta Chain Splicing at IVS2 705 locus (AID 930).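 Further: HeLa cells stably expressing the EGFP-705 splicing reporter; % of control where 0% means no effect.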 The procedure, abridged: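 Assay measures total GFP intensity per well in HeLa EGFP-705 cells after 2 days with compound; mis-splicing normally truncates EGFP, so fluorescence indicates corrected splicing.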
Assay [5] can be described thus: qHTS Assay for Lipid Storage Modulators (AID 1519; calls by dose curve). Conditions: Drosophila S3 cells, BODIPY lipid droplet/cell ratio, laser cytometry, cells loaded with oleic acid; for activity change, negative = inhibition: at 57.5 µM (top of the series). In short, it runs like this:
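Cells seeded at 5,000 per well were treated with compounds over a concentration series and loaded with oleic acid (400 uM, as added). Lipid droplet fluorescence (488 nm excitation, 500-530 nm channel) was read by laser-scanning cytometry and normalized to 20 uM Triacsin C.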

Assay [6] concerns the target Ubiquitin carboxyl-terminal hydrolase 1 (Homo sapiens) (UniProt O94782). As to the kind of experiment: Inhibitors of USP1/UAF1: Pilot qHTS (AID 504865).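 Further: rhodamine fluorescence freed from ubiquitin-rhodamine substrate followed over time; top concentration of the series differs between compounds; on the % scale 0 is the no-effect control and ±100 the full control effect; nearly all actives have a fitted effect of over 35% in size.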 The procedure, abridged: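 Kinetic fluorescence assay: 1nM USP1/UAF1, 15 min compound preincubation, then 150nM Ub-Rho; 480/540 nm.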
Assay [7] concerns the target Estrogen receptor (Homo sapiens) (UniProt P03372). As to the kind of experiment: qHTS assay for small molecule antagonists of estrogen receptor alpha signaling (AID 588513; active means well fitted curve in the direction sought with a large enough effect in the signal ratio, with a control signal flat, not every such curve was filed as active; the % refers to the signal ratio; further: on the % scale 0 is the no-effect control and ±100 the full control effect). The procedure, abridged: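 Cells were plated at 5000/well and incubated 4 h at 37 C. Compounds were added as 1:2 dilution series, duplicates. 17-beta-estradiol (0.5nM final) was added for 18 h before CCF4 detection.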

Assay [8] has the same target. As to the kind of experiment: qHTS assay for small molecule agonists of estrogen receptor alpha signaling (AID 588514; calls by dose curve;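 further: 0% = vehicle only and 100% = reference agonist; nearly all actives have a fitted effect of over 70% in size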). In short, it runs like this: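 ER-alpha-UAS-bla GripTite HEK 293 cells in medium with 2% charcoal/dextran-treated FBS were treated with compound titrations at 37 C for 18 hrs; beta-lactamase reporter read by CCF4 fluorescence after 2 hrs at RT.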
Assay [9] can be described thus: qHTS assay for small molecule antagonists of peroxisome proliferator-activated receptor delta signaling (AID 588535; active means well fitted inhibition curve with a large enough effect in the signal ratio, with a control signal flat, not every such curve was filed as active; the % refers to the signal ratio;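 on max response: cells co-treated with a PPAR-delta agonist as stimulator during compound exposure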). Conditions: HEK293T PPARd-UAS-bla, beta-lactamase FRET ratio, 18 h; 460 nm channel. In short, it runs like this: (§1)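 Cell-based beta-lactamase assay in antagonist mode: 4000 HEK293T PPAR-delta-UAS-bla cells per well, 5 hr preincubation then 18 hr compound incubation at 37 C. IC50 obtained by Hill equation fitting.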

Assay [10] has as its target Peroxisome proliferator-activated receptor delta (Homo sapiens) (UniProt Q03181). The assay is described as above. In short, it runs like this:
as §1

Assay [11] has as its target Peroxisome proliferator-activated receptor gamma (Homo sapiens) (UniProt P37231). As to the kind of experiment: qHTS assay for small molecule agonists of peroxisome proliferator-activated receptor gamma signaling (AID 588536; active means well fitted curve in the direction sought with a large enough effect in the signal ratio, with a control signal flat, not every such curve was filed as active; the % refers to the signal ratio;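 further: 0% = DMSO basal wells and 100% = rosiglitazone at 2 µM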). In short, it runs like this: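 Test agents, titrated, stimulated HEK293 UAS-bla cells overnight (16 h, 37 C). Substrate CCF4 was then added for two hours at room temperature before fluorescence reading.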

The target is the same in assay [12]. As to the kind of experiment: qHTS assay for small molecule antagonists of peroxisome proliferator-activated receptor gamma signaling (AID 588537; active means well fitted inhibition curve with a large enough effect in the signal ratio, with a control signal flat, not every such curve was filed as active; the % refers to the signal ratio;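 further: reporter cells co-stimulated with 50 nM rosiglitazone agonist during compound treatment; % of control where 0% means no effect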). In short, it runs like this:
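Inhibitors of agonist-stimulated UAS-bla reporter activity were sought in HEK293 cells; rosiglitazone (50 nM) defined full signal and DMSO baseline. Curves fitted to Hill model gave IC50 and efficacy.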

Assay [13] addresses Vitamin D3 receptor (Homo sapiens) (UniProt P11473). As to the kind of experiment: qHTS assay for small molecule antagonists of vitamin D receptor signaling (AID 588541; calls by dose curve;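 further: receptor activated by calcitriol during compound treatment; on the % scale 0 is the no-effect control and ±100 the full control effect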). In short, it runs like this: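 Antagonist-mode beta-lactamase reporter assay: HEK293T VDR-UAS-bla cells were exposed to titrated compound alongside 1-alpha,25-dihydroxyvitamin D3 at 3 nM final for 16 h. Values were normalized to the 50 nM agonist control and DMSO basal, with IC50 and efficacy from Hill equation fits.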

For assay [14] the target is unchanged. As to the kind of experiment: qHTS assay for small molecule agonists of vitamin D receptor signaling (AID 588543; calls by dose curve;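 further: 0% = DMSO basal and 100% = reference agonist control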). In short, it runs like this: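 qHTS in agonist mode: compound titrations stimulate a VDR-driven β-lactamase reporter in HEK293T cells over 16 h at 37 °C. Response normalized to 50 nM 1α,25-dihydroxyvitamin D3 = 100%, DMSO = 0%; Hill fitting gives EC50 and maximal response.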

Assay [15] can be described thus: qHTS assay for small molecule agonists of retinoid X receptor alpha signaling (AID 588544; calls by dose curve;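 on activation: 0% = DMSO basal wells and 100% = reference agonist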). The following applies: HEK293T RXRa-UAS-bla, beta-lactamase reporter, 18 h; 530 nm emission.
Assay [16] addresses Retinoic acid receptor RXR-alpha (Homo sapiens) (UniProt P19793). Described as above.
Assay [17] in a line: qHTS assay for small molecule antagonists of retinoid X receptor alpha signaling (AID 588546; active means well fitted inhibition curve with a large enough effect in the signal ratio, with a control signal flat, not every such curve was filed as active; the % refers to the signal ratio;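 further: cells stimulated with 9-cis-retinoic acid as agonist; on the % scale 0 is the no-effect control and ±100 the full control effect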). The following applies: HEK293T RXRa-UAS-bla, beta-lactamase ratio, antagonist mode; measured here: W530 green channel, cytotoxicity proxy. The procedure, abridged: (§2)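 Beta-lactamase reporter inhibition, read as CCF4 fluorescence ratio (ex 405, em 460/530 nm) after 2 h at RT. HEK293T UAS-bla cells, 2500/well, were stimulated with 9-cis-RA at 500 or 100 nM final alongside test compound for 18 h at 37 C.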

Assay [18] deals with Retinoic acid receptor RXR-alpha (Homo sapiens) (UniProt P19793). The description is as above. Conditions: HEK293T RXRa-UAS-bla, beta-lactamase ratio, antagonist mode. The procedure, abridged:
as §2

The target of assay [19] is Thyroid hormone receptor beta (Homo sapiens) (UniProt P10828). As to the kind of experiment: qHTS assay for small molecule antagonists of thyroid hormone receptor beta signaling (AID 588547; active means well fitted inhibition curve with a large enough effect in the signal ratio, with a control signal flat, not every such curve was filed as active; the % refers to the signal ratio;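 further: cells stimulated with 0.4 nM T3 agonist during compound exposure; on the % scale 0 is the no-effect control and ±100 the full control effect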). Conditions: TR-UAS-bla HEK293, beta-lactamase ratio, antagonist mode, 18 h. The procedure, abridged: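 Inhibition of T3-driven (0.4nM final) beta-lactamase reporter activity was measured over 0.59 nM to 92 uM compound after 18 h at 37 C. The cells were GripTite HEK293 TR-UAS-bla in charcoal/dextran-stripped serum, with CCF4 ratio read-out and IC50 from Hill fits.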

Assay [20] in a line: qHTS assay for small molecule agonists of the antioxidant response element (ARE) signaling pathway (AID 651741; active means well fitted activation curve with a large enough effect in the signal ratio; the % refers to the signal ratio; further: % of control where 0% means no effect). In short, it runs like this: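 Seeding 2,000 ARE-bla HepG2 cells per well preceded a 5 h incubation at 37 C/5% CO2 and a 16 h compound exposure at 37 C. Beta-lactamase reporter activity was then quantified by fluorescence after 2 h with LiveBLAzer B/G FRET substrate.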

Assay [21] in a line: qHTS assay for environmental chemicals that activate the Aryl hydrocarbon Receptor (AhR) signaling pathway (AID 651777). Further: % of control where 0% means no effect; nearly all actives have a fitted effect of over 15% in size. The following applies: 1A2-DRE human hepatoma cells, luciferase, 24 h; stronger effect = higher value. In short, it runs like this: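 Stable CYP1A2 promoter/DRE-luciferase human hepatoma line treated 24 hr; One-Glo luminescence, 30 min RT.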
Assay [22] concerns the target Peroxisome proliferator-activated receptor alpha (Homo sapiens) (UniProt Q07869). As to the kind of experiment: qHTS assay for small molecule agonists of the peroxisome proliferator-activated receptor alpha (PPARalpha) signaling pathway (AID 651778). Further: % of control where 0% means no effect. Conditions: PathHunter PPARalpha complementation, chemiluminescence, 6 h; stronger effect = higher value. In short, it runs like this: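 Chemiluminescence from complemented enzyme reported PPARalpha activation in cells after 6 hr of compound treatment at 37 C. The detection reagent was incubated for 60 min at room temperature, and compounds were scored as agonists.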

The nature of assay [23]: qHTS assay for small molecule agonists of the antioxidant response element (ARE) signaling pathway measured by Nrf2-dependant transcriptional activity (AID 720636; active means well fitted curve in the direction sought with a large enough effect in the repeat runs; an effect the other way counts as inactive or inconclusive;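 further: HepG2 cells with an ARE-driven luciferase reporter; % of control where 0% means no effect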). In short, it runs like this: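 Reporter gene assay, HepG2 ARE-luc: 16 hr compound, 37 C, 5% CO2; read-out luciferase luminescence.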
Assay [24] is described as follows: qHTS assay for small molecule agonists of the antioxidant response element (ARE) signaling pathway measured by Nrf2-dependant transcriptional activity - cell viability counter screen (AID 720653; active means well fitted curve in the direction sought with a large enough effect in the repeat runs; an effect the other way counts as inactive or inconclusive; further: on the % scale 0 is the no-effect control and ±100 the full control effect). The following applies: ARE-bla HepG2 viability, CellTiter-Glo ATP luminescence, 16 h; stronger effect = lower value. The procedure, abridged: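 Cytotoxicity counter screen: intracellular ATP quantified by CellTiter-Glo luminescence in the same ARE-bla HepG2 plates, after 16 h compound exposure and a 2 h beta-lactamase substrate step.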

Assay [25] can be described thus: qHTS assay for cell viability of HEK293 cells (AID 743288). Further: on the % scale 0 is the no-effect control and ±100 the full control effect; nearly all actives have a fitted effect of over 50% in size. The following applies: ATP luminescence (CellTiter-Glo), 18 h, stronger effect = lower value. In short, it runs like this: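 The Tox21 protocol used parental HEK293 cells treated for 18 h at 37 C with compounds delivered by pintool; ATP-coupled luminescence after 30 min at room temperature gave viability.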
A short description of assay [26]: qHTS assay for cell viability of the p53RE-bla HCT-116 cell line (AID 743292). Further: on the % scale 0 is the no-effect control and ±100 the full control effect; nearly all actives have a fitted effect of over 55% in size. The procedure, abridged: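 Readout: CellTiter-Glo luminescence after 30 min RT. Treatment: compounds in DMSO, 16 h, 37 C. Cells: CellSensor p53RE-bla HCT-116, 4,000/well, preincubated 5 h.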
[27] abbreviates: measured here: cell count channel max response.
Where [28] appears, read: measured here: lipid channel max response.

Molecules are shown by their SMILES. Results filed as inconclusive are left out. The source made the active and inactive calls. Unless noted, the call rests on the fitted dose curve; in most records, active means well fitted curve in the direction sought with a large enough effect; inconclusive means small, poorly fitted or top-dose-only effect, or another doubt; inactive means no such curve, though single readings can be large; an effect the other way counts as inactive or inconclusive.

Sequence of Cytochrome P450 3A4 (Homo sapiens) (P08684 whole entry, looked up): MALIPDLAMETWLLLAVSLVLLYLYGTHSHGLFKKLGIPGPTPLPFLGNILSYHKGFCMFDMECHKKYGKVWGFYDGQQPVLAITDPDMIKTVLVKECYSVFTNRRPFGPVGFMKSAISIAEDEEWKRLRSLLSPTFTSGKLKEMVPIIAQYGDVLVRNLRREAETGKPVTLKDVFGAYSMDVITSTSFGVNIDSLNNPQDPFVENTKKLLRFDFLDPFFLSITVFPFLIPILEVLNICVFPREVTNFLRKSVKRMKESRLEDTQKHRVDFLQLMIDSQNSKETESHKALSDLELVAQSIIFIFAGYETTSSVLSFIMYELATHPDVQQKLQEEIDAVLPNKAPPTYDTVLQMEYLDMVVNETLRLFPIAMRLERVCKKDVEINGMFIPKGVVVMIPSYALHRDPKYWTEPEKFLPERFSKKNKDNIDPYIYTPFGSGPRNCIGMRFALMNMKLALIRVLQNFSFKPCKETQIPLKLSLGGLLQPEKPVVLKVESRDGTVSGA
Sequence of Ubiquitin carboxyl-terminal hydrolase 1 (Homo sapiens) (O94782 whole entry, looked up): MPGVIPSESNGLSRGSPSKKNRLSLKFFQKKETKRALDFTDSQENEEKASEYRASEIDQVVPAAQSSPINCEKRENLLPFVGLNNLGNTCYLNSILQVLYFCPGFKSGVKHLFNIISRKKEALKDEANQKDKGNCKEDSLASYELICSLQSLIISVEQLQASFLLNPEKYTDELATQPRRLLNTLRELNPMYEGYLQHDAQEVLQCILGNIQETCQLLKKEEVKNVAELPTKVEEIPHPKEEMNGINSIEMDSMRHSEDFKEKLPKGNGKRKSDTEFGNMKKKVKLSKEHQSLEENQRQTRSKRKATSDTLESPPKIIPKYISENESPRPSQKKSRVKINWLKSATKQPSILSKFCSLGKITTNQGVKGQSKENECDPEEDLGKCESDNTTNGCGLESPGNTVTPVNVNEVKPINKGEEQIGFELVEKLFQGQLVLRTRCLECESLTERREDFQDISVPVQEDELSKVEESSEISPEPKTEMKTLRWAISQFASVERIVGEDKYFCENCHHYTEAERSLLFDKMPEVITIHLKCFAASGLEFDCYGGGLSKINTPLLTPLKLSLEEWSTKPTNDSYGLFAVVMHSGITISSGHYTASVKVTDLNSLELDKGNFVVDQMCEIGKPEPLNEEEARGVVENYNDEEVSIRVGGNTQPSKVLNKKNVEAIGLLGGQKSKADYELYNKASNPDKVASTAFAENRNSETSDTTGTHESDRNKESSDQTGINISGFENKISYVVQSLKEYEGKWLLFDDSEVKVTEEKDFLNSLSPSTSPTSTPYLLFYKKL
Sequence of Retinoic acid receptor RXR-alpha (Homo sapiens) (P19793 whole entry, looked up): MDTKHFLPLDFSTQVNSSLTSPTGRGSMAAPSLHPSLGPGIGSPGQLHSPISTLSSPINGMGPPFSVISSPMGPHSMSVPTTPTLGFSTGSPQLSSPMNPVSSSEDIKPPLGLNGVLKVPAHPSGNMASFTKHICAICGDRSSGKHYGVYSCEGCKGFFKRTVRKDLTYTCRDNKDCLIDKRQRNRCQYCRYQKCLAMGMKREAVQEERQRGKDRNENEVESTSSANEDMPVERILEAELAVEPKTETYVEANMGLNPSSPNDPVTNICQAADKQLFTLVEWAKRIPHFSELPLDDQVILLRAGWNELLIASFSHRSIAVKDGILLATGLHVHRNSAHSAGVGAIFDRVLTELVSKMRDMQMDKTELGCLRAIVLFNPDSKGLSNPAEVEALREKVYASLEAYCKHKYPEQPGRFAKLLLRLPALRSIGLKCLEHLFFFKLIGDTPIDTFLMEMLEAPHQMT
Sequence of Vitamin D3 receptor (Homo sapiens) (P11473 whole entry, looked up): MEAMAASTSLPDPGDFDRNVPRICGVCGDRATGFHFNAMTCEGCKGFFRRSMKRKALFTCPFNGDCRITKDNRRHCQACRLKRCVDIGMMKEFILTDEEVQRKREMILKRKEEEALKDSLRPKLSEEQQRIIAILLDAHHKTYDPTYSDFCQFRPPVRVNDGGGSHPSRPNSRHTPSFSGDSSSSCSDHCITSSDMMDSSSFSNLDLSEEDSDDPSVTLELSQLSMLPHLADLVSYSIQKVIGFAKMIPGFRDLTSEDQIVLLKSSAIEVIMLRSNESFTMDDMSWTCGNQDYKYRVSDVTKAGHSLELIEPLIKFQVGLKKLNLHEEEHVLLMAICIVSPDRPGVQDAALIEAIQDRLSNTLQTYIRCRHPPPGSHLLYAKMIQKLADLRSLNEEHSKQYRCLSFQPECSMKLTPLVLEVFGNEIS
Sequence of Estrogen receptor (Homo sapiens) (P03372 whole entry, looked up): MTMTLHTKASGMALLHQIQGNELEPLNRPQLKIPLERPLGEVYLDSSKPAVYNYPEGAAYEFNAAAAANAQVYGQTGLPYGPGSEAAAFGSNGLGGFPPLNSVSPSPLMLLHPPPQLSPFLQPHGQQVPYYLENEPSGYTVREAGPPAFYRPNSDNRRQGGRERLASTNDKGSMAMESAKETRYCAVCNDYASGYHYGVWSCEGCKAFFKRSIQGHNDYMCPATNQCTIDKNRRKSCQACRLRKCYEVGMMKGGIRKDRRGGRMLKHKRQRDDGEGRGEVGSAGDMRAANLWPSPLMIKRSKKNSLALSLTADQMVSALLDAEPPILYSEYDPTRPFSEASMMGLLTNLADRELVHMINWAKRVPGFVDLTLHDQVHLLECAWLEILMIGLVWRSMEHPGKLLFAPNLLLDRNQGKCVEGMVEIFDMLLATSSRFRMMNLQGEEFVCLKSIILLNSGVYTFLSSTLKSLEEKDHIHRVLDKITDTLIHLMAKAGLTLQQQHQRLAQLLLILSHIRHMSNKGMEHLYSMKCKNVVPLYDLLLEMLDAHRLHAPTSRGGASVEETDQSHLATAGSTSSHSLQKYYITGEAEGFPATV
Sequence of Peroxisome proliferator-activated receptor gamma (Homo sapiens) (P37231 whole entry, looked up): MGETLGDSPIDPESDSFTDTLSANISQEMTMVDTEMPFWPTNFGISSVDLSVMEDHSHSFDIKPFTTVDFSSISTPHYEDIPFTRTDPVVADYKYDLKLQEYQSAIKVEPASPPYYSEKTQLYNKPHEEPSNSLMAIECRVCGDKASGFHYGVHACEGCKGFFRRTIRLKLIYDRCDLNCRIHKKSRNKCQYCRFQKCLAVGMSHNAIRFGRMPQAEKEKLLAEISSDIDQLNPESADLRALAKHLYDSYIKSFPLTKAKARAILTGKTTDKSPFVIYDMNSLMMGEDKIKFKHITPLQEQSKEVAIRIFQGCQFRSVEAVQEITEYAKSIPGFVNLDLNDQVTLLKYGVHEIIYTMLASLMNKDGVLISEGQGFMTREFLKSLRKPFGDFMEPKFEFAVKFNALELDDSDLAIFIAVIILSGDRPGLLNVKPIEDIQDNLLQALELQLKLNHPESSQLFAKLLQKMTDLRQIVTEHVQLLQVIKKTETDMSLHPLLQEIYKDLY
Sequence of Thyroid hormone receptor beta (Homo sapiens) (P10828 whole entry, looked up): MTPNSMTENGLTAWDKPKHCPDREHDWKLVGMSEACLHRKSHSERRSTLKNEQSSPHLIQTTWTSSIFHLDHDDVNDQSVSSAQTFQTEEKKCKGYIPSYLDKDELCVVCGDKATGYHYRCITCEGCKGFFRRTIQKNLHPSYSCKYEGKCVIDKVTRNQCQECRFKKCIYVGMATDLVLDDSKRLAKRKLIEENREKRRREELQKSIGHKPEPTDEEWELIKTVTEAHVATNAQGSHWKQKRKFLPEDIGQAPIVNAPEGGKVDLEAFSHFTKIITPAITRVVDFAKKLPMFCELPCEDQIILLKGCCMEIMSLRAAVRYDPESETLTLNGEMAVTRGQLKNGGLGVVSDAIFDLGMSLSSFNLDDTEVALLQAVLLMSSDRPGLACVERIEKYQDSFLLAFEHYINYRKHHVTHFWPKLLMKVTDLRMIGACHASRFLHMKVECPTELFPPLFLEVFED
Sequence of Peroxisome proliferator-activated receptor alpha (Homo sapiens) (Q07869 whole entry, looked up): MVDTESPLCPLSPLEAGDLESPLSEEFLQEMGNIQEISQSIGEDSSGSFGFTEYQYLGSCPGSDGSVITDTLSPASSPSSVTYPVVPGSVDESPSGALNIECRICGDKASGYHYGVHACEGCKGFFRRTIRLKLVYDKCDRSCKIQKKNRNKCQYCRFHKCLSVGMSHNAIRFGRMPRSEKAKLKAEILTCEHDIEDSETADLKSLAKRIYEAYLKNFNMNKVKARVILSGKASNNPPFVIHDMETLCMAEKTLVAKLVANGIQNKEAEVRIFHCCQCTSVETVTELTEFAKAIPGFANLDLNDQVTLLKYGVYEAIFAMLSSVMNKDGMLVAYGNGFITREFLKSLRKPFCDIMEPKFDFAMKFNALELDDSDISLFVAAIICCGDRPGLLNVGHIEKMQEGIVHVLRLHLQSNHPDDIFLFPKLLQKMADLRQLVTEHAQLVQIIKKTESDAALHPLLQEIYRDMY
Sequence of Peroxisome proliferator-activated receptor delta (Homo sapiens) (Q03181 whole entry, looked up): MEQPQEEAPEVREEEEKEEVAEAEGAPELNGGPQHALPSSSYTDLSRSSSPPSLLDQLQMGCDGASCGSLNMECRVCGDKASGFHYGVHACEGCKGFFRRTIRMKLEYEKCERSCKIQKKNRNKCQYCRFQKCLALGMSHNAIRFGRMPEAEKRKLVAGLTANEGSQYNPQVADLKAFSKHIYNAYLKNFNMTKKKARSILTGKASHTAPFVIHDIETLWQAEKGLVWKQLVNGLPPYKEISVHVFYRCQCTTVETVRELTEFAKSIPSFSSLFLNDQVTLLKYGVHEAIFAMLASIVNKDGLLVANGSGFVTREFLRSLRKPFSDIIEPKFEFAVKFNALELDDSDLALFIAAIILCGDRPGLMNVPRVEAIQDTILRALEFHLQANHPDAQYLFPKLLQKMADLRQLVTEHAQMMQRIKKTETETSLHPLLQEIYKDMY

Take `CC(C)/C(O)=C1/C(=O)OC(c2ccoc2)[C@@]2(C)C(O)C(O)[C@@]34OC5(C)OC67CC(C)(C(O)[C@@]6(O)C(O)[C@@]3(O5)C12)C(CC(=O)O)[C@@]74C` (some centres not stated): the Potency in [1] was 12.6 µM (active). Besides, the Potency entry in assay [2], in assay [3], in assay [4] and in assay [6] was “inactive” in each case. Also, the activity change, negative = inhibition in [5] was 0.873% (inactive). In addition, the max response in assay [5] (setting [27]) is -1.97%; in assay [5] (setting [28]) it was 0.302%.

On to `COc1c(Cl)ccc(Cl)c1C(=O)O`, for which the Potency entry in [3], in [4], in assay [6] and in [20] was “inactive” each time. Also, the activity change, negative = inhibition in assay [5] was 0.0476% (inactive). Besides, the max response is -8.45% in assay [5] (setting [27]); -7.42% in assay [5] (setting [28]); -7.82% in assay [9]; -9.41% in assay [15]; -0.329% in assay [17]; 3.8% (inactive) in assay [18]. The max response in assay [22] was 0.109% (inactive); in assay [24], -4.23% (inactive); in [25], -3.63% (inactive). Further, the compound was classed as inactive in assay [7], in [8], in [10], in assay [11], in assay [12] and in assay [13]. The compound was classed as inactive in assay [14], in assay [16], in [23] and in [26]. Moreover, the activity change % (negative = inhibition) in assay [19] is 5.53% (inactive). Further, in assay [21], the activation is 1.18% (inactive).

On to `COc1ccc(-c2c(O)c3c(OC)c4c(cc3oc2=O)OC(C)(C)C=C4)cc1`, for which the Potency in assay [1] was 6.31 µM (active). Moreover, the Potency entry in assay [2], in assay [3], in [4] and in assay [6] was “inactive” in each case. For the same compound, in assay [5], the activity change, negative = inhibition was -13.4% (inactive). Besides, the max response in assay [5] (setting [27]) was -5.03%; in assay [5] (setting [28]), -5.79%.
